Assay outcomes deposited in PubChem BioAssay by National Center for Advancing Translational Sciences (NCATS).
A selection: hits, their analogues and other compounds. The true share with any hit is near 5.7%.
ATXN2 expr inh = inhibitors of ATXN2 expression | HEK-293 ATXN2-luciferase reporter, luminescence, 24 h | Potency, µM (top dose mostly 57 µM), hits mostly inhibitors | actives 0.72% (n = 360,000) | AID 1745845; also: nearly all actives have a fitted effect of over 55% in size
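ATXN2-luciferase reporter cells (luciferase flanked by upstream and downstream ATXN2 gene portions) were treated 24 h at 37 °C with compounds at up to 57 uM. SteadyGlo luminescence gave expression; GF-AFC fluorescence gave viability.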
IL1B secr inh = blocks inflammasome-driven IL-1 beta release; THP-1 LPS/ATP IL-1B secretion, AlphaLISA, 16 h; hits give low values; activity change, % at 57.5 µM; actives 4.7% (n = 360,000); in the data active = activity change below about -50%; inconclusive = mostly about -30% to -49%
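THP-1 cells pretreated 1 hr with compounds (up to 57.5 uM final), then stimulated with LPS (250 ng/mL final) plus ATP (1.25 mM final); secreted IL-1B measured by AlphaLISA after 16 hr, decreased signal indicating inhibition.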
HepG2 tox = HepG2 cytotoxicity, counter-screen for TGF-b inhibitors | HepG2 CAGA-GFP viability, ATP luminescence, 18 h | Potency, µM (top dose mostly 46.1 µM), actives largely listed as cytotoxic | actives 0.76% (n = 410,000) | AID 588856
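CellTiter-Glo luminescence gave cytotoxicity after 18 hours at 37 degrees C. The cells were HepG2 CAGA-GFP in 1% FBS DMEM, stimulated with 500 pg/mL TGF-beta after compound addition. %Activity was normalised to no-cell wells (complete cell-killing) and DMSO (no toxicity), and curves were fitted and classified.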
ATXN viability = viability counter-screen for ATXN expression inhibitors; S2 cells (HEK-293 line with an ATXN2-luciferase reporter) viability, CellTiter-Fluor protease fluorescence, 24 h; Potency, µM (titrated, usually from 56.7 µM), usual class: cytotoxic; actives 0.49% (n = 400,000); AID 651635; also: nearly all actives have a fitted effect of over 40% in size
TGFb SMAD3 inh = TGF-b pathway inhibition; actives 1.2% (n = 410,000); Potency, µM (titrated, usually from 46.1 µM), usual class: inhibitors; HepG2 CAGA-GFP TGF-b/SMAD3 reporter, GFP fluorescence, 18 h; TGF-beta stimulated, 500 pg/mL final; AID 588855; also: nearly all actives have a fitted effect of over 65% in size
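Using HEPG2 CAGA-GFP reporter cells at 1000 cells/well, we pinned test compounds, stimulated with recombinant TGF-beta (500 pg/mL final) and measured total well GFP after 18 h.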
Hits are given with their value; - = inactive; ? = inconclusive; . = no result given; ! = not confirmed by another sample; [ ] = remark or other dose. Unless noted, calls follow the shape of the dose curve; as a rule, active = well fitted curve in the direction sought with a large enough effect; inconclusive = small, poorly fitted or top-dose-only effect, or another doubt; inactive = no such curve, though single readings can be large; an effect the other way counts as inactive or inconclusive.

SMILES	ATXN2 expr inh	IL1B secr inh	HepG2 tox	ATXN viability	TGFb SMAD3 inh
CCOC(=O)/C=C/C(=O)N1CCN(C(=O)/C=C/C(=O)OCC)CC1	-	-100	-	-	-
CCOc1cc(C(c2c(C)[nH][nH]c2=O)c2c(C)[nH][nH]c2=O)ccc1O	-	-63	-	-	-
CCOc1ccc(-n2c(Cc3ccccc3)nnc2SCc2nc(-c3cccs3)no2)cc1	?	.	-	?	?
CCCCCCC[n+]1ccc(/C=C/c2c[nH]c3ccccc23)c2ccccc21	.	.	12.6µM	.	7.08µM
CCCN(CCC)CCCNC(=O)c1cc2c(-c3ccc(OC)c(OC)c3)nn(C)c2s1	-	-52	-	-	-
CN(C(=O)c1cccc(NC(=O)c2ccco2)c1)c1ccccc1	-	-	-	-	-
Cc1ccc(CNC(=O)C2CCCN(c3ncnc4onc(-c5ccc(F)cc5)c34)C2)cc1 (centres undefined)	-	.	-	-	-
CC(=O)Nc1ccc(Oc2nc(-c3ccccn3)nc3ccccc23)cc1	-	-94	-	?	?
CCCCN(CCCC)CC(O)c1cc(Cl)cc2c1-c1ccc(Cl)cc1C2=Cc1ccc(Cl)cc1 (centres undefined)	-	.	-	.	-
C=CCOC(=O)C1=C(C)NC(SCC(=O)N(CC)CC)=C(C#N)C1c1ccccc1 (centres undefined)	-	-51	-	-	-
Cn1nccc1-c1ccc(C(=O)Nc2cccc(NS(C)(=O)=O)c2)c2occc12	-	-50	-	-	-
O=C(NCC1(N2CCOCC2)CCCCCC1)c1cnn(-c2nccc(-c3ccco3)n2)c1C1CC1	.	.	.	-	.
C[N+]1(CC(=O)c2ccc3c(c2)CCCC3)CCOCC1	.	.	-	.	-
CC(C)N(C(=O)CSc1nc2ccccc2n1Cc1ccc(F)cc1)C(C)C	-	-62	-	-	?
COc1ccccc1N1CCN(CC(O)COc2ccc(C)cc2C)CC1 (centres undefined)	-	-65	-	-	-
S=C(Nc1ccc(Oc2ccccc2)cc1)NC1CCCCCC1	-	-76	-	-	?
CCc1c(-c2cccc(Br)c2)ncn1Cc1cccc(-c2ccccc2)c1	.	-95	.	.	.
CCOC(=O)/C(=C/c1ccc(N2CCC(c3ccccc3)=N2)cc1)C(C)=O	1.9µM	-	-	.	-
CN1CCC(Oc2ccc(Sc3ccccc3)cc2)CC1	-	-54.5	-	?	-
CN1CCc2c(OCC(=O)N3N=C(c4cccs4)CC3c3ccc(F)cc3)cccc2C1=O (centres undefined)	-	-66.9	-	-	?
COc1ccc(NC(=O)c2cccc(OS(=O)(=O)N(C)C)c2)cc1	-	-	-	-	-
Cc1cc(NS(=O)(=O)c2ccc3nc(-c4ccccc4)[nH]c3c2)ccc1Br	?	.	-	?	?
O=C1CC(/C=C/c2cccnc2)=Nc2ccccc2N1	-	-92.8	-	-	-
Cc1cc(Cl)ccc1N=C1N=C(N)c2ccccc21	-	-	-	?	-
COc1cccc(N2CCN(c3nc(-c4ccccc4C)cc(=O)[nH]3)CC2)c1	0.708µM	-73.4	-	-	?
SMILES	ATXN2 expr inh	IL1B secr inh	HepG2 tox	ATXN viability	TGFb SMAD3 inh
CC(=O)Nc1ccc(S(=O)(=O)N2CCC(n3c(C(F)(F)F)nc4cccnc43)CC2)cc1	-	.	-	-	-
COc1ccc(Cn2cnc3c(N)c(C)c(C)cc32)cc1	?	-	-	?	-
Cc1cc(Nc2nc3ccccc3nc2Cl)n(-c2ccc([N+](=O)[O-])cc2)n1	?	-87	-	?	?
COc1cc(C2C(C(=O)Nc3ccccc3C)=C(C)Nc3nc(SCc4cc(C)ccc4C)nn32)ccc1O (centres undefined)	.	.	7.1µM	.	10µM
Cc1c(C(=O)OC(C)C)sc(N)c1C(=O)OC(C)C	-	-61	-	-	-
CCOc1cc(C(=O)Nc2cc(C)ccn2)cc(OCC)c1OCC	-	-	-	-	-
CC(C)c1nnc(NC(=O)c2nc(S(=O)(=O)Cc3ccccc3)ncc2Cl)s1	?	-103	-	?	?
COc1ccc(Cl)cc1NS(=O)(=O)c1c(C)nc2scc(C)n2c1=O	-	.	-	-	-
CC1(C)CC[C@]2(C(=O)O)CC[C@]3(C)C(=CC[C@@H]4[C@@]5(C)CC[C@H](O)C(C)(C)[C@@H]5CC[C@]43C)[C@@H]2C1	-	-	-	-	-
Cn1ncc(C(=O)N2CCN(c3ccc(F)cc3)CC2)c1C1CCN(C(=O)OC(C)(C)C)CC1	.	.	-	.	-
CN(CC(=O)Nc1cccc(F)c1)S(=O)(=O)c1ccc2c(c1)n(C)c(=O)c(=O)n2C	-	.	-	-	-
COc1ccc(N2CCN(CCCNC(=O)c3ccc4nc(Cc5ccccc5)oc4c3)CC2)cc1	16µM	.	-	10µM	-
COc1ccc(Cl)cc1NC(=O)C/C(C)=N/NC(=O)c1ccccc1[N+](=O)[O-]	-	-	-	-	-
Cc1cccc2nc(-c3ccccn3)c(Nc3ccccc3)n12	?	.	-	?	?
CCc1nnc(SCC(=O)N(C)c2ccccc2)c2cc3sccc3n12	.	.	-	.	?
CC1(C)CC(=O)C(C2C3=C(CC(C)(C)CC3=O)Oc3ccccc32)C(=O)C1 (centres undefined)	-	-	-	-	-
COc1ccc2c(c1)c(/C=N/Nc1nc3ccccc3[nH]1)c(C)n2C	?	-98	-	?	?
CN(C)C(=O)CSc1cccc2cccnc12	?	-	7.1µM	?	?
O=C1Cc2ccccc2Sc2c(OCCN3CCCCC3)cccc21	-	-72.1	-	?	-
Cc1cc(N/N=C/c2ccccc2Cl)nc(NCc2ccccc2)n1	-	-68.0	-	-	-
CN[C@@H]1CN(c2ccc3c(=O)c(C(=O)O)cn(-c4nccs4)c3n2)C[C@@H]1OC	11µM	.	.	.	.
Cc1ccc(CN2CCC(CO)(CC3CCCCO3)CC2)o1 (centres undefined)	-	-	-	?	?
CCCCNC(=O)c1ccc2nc(-c3cccs3)c(-c3cccs3)nc2c1	.	.	-	.	-
C=CCC[C@H](Cc1ccc(F)cc1)C(=O)OC[C@@H](Cc1c[nH]c2ccccc12)NC(=O)[C@H](CC=C)CC(=O)NCCO	?	-	-	?	?
O=C(Nc1ccccc1Cl)N1CCC2(CC1)Oc1ccccc1C(=O)N2Cc1ccc(F)cc1	.	.	-	.	-
SMILES	ATXN2 expr inh	IL1B secr inh	HepG2 tox	ATXN viability	TGFb SMAD3 inh
CS(=O)(=O)Nc1cccc(NC(=O)c2cccc3c(-c4cccc(C(N)=O)c4)coc23)c1	?	?	-	-	-
COC(=O)CN1C(=O)CSc2ccc(S(=O)(=O)Nc3cccc(C)c3)cc21	.	.	-	.	-
Cc1cc(C)c(NC(=O)Nc2ccccc2C)c(Cl)c1	.	-	1.26µM	-	-
c1ccc2c(c1)c1ccccc1n1c(-c3ccc4c(c3)OCO4)nnc21	?	-57	-	-	-
CCOC(=O)COc1ccc(C)cc1C(=O)c1ccn2nc(-c3ccc(C)cc3)cc2n1	-	.	-	-	-
COc1cc2c(-c3ccccc3)c(C)oc2cc1/C=N/NC(N)=S	.	-	6.31µM	-	?
